Source: PubChem BioAssay (National Center for Advancing Translational Sciences (NCATS))
Compounds with a hit are over-represented: about 12% of the library has one in this group of screens.
Shiga inhibitor: blocks Shiga toxin action in Vero cells; inhibition, % at 38.7 µM; AID 2315; 290,000 compounds, 9.2% hits; Vero cells, Shiga toxin protein synthesis inhibition reporter; in the data active = inhibition mostly above about 28%, no sharp cut-off; inactive = mostly below about 43%; note: 0% is about no effect
FMDV antiviral: antivirals against foot and mouth disease virus. FMDV antiviral cell-based qHTS. Potency, µM (doses to about 57.9 µM), without a hit: top-dose activity change, negative = inhibition, most hits filed as inhibitors. 410,000 compounds, 1.2% hits; calls by dose curve; tested in HEK293T cells; note: read-out not given here; potency is the fitted concentration of half-maximal effect; % is set by controls: 0 for no effect and ±100 for the full control effect; nearly all actives have a fitted effect of over 45% in size
Sm TGR block: inhibitors of Schistosoma mansoni thioredoxin glutathione reductase. Potency, µM (doses to about 114 µM), without a hit: at the top dose activity change, negative = inhibition, usual class: inhibitors. 360,000 compounds, 3% hits. purified TGR, DTNB reduction, TNB absorbance 405 nm. AID 485364. Q962Y6; active = well fitted inhibition curve with a large enough effect; inconclusive = small, poorly fitted or top-dose-only effect; inactive = no such curve, though single readings can be large or run the other way; note: potency is the fitted concentration of half-maximal effect; % is set by controls: 0 for no effect and ±100 for the full control effect; nearly all actives have a fitted effect of over 60% in size
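Kinetic colorimetric format: TGR-catalysed, NADPH-driven DTNB reduction monitored via TNB absorbance. Enzyme dispensed at 20 nM; compound exposure 15 min at room temperature before reaction start.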
CHX counter: affects cycloheximide protein synthesis inhibition readout, counter-screen; 300,000 compounds, 12% hits; cell reporter, cycloheximide protein synthesis inhibition counterscreen; max response, %; AID 2314; in the data active = max response mostly above about 13%, no sharp cut-off; inactive = mostly below about 14%; note: read at 38.3 µM for the half of the compounds with a filed dose; 0% is about no effect
The depositor's hits bear a star; ? = inconclusive; / = no result shown; + = active, no number; ! = a repeat was not active; [ ] = another dose, or the depositor's remark.

SMILES | Shiga inhibitor | FMDV antiviral | Sm TGR block | CHX counter
Brc1cccc(-c2nc(-c3ccncc3)no2)c1 | 12.1 | -14.2% | -14.3%[11.4 µM] | 11.4
C/C(=N\NC(=O)c1cccnc1)c1ccc(Br)cc1 | 27.3 | 7.3% | 2.0% | 15.7*
CCOC(=O)c1c(S(=O)(=O)N2CCCC(C(=O)N3CCN(c4cc(C)ccc4C)CC3)C2)c(C)n(C)c1C (configuration not stated) | / | -16.8% | 5.4% | /
COc1ccc(-n2c(-c3ccc(C)cc3)nc3ccccc3c2=O)cc1 | 58.5* | 18.0% | 12.7% | 31.6*
Fc1cc2ncn(Cc3ccccc3)c2cc1F | -4.3 | 0.0% | 56.2µM* | -3.6
COc1ccc(-n2c(N)c(C#N)c3ccc([N+](=O)[O-])cc3c2=O)cc1 | + | 50.3% | -8.7% | 20.6
CN1CCN(c2ncc3nc(CCc4ccccc4)c(=O)n(CCC#N)c3n2)CC1 | / | -6.1% | / | /
CCOC(=O)c1cnn(-c2ccc(C)cc2)c1N | 74.9* | 42.8% | 3.0% | 32.8*
COc1ccc(-c2cc3nc(C)cc(N)n3n2)cc1 | 73.3 | -52.7% | -1.0% | 14.5*
O=C(Nc1ccc(NC(=O)c2cc3ccccc3o2)cc1)c1ccccc1 | / | -12.8% | ? | /
CC1CCc2c(sc3nc(CSc4nnnn4C)[nH]c(=O)c23)C1 (configuration not stated) | 26.0 | 16.0% | -4.9% | 17.8*
COc1ccc2nc(N3CCOCC3)cc(C)c2c1 | 60.6* | / | -16.3% | 32.7*
CCn1c(-c2ccccc2F)nc2cc(NC(C)=O)cc(C(=O)N3CCCC3c3nccs3)c21 (configuration not stated) | / | -13.4% | / | /
Cc1ccc2[nH]c(CSc3nnc(NC(=O)COc4ccccc4F)s3)cc(=O)c2c1 | / | -25.3% | -2.2% | /
N/C(Cc1ccc([N+](=O)[O-])cc1)=N\OC(=O)c1ccco1 | 35.3* | 8.9% | -2.3% | 34.7*
Cc1ccc(CNC(=O)c2oc3ccc(S(=O)(=O)N4CCCC(C)C4)cc3c2C)cc1 (configuration not stated) | / | ? | 4.1% | /
CCc1nn(CC(=O)N2CCN(c3cccc(C)c3)C(C)C2)c(=O)c2cc3sccc3n12 (configuration not stated) | / | -22.9% | 24.9% | /
Cc1ccc(NC(=O)N(Cc2ccco2)Cc2cc3cc(C)cc(C)c3nc2Cl)cc1 | 48.2* | / | -0.3% | 26.7*
Nc1ccc2c(c1)Cc1cc([N+](=O)[O-])ccc1-2 | 66.8* | 21.1% | 4.2% | 41.7*
COc1cc(C=O)c(Br)cc1OCc1ccc(C)cc1 | 87.4* | / | 5.6% | 46.6*
CC(=O)Nc1ccc(SCC(=O)c2ccc(Br)s2)cc1 | 36.9* | 32.9% | -12.6% | 21.2*
CC(=O)Nc1ccc(NC(=O)CSc2ncc(C(=O)Nc3ccc(F)cc3)c(=O)n2C)cc1 | / | -23.0% | -3.6% | /
CC(Cc1ccccc1)NC(=O)c1cc2ccccc2o1 (configuration not stated) | 141.0* | 39.3% | -3.0% | 58.6*
Brc1ccc(CSc2nnc(-c3ccccn3)n2Cc2ccco2)cc1 | 11.0 | ? | 39.8µM* | -3.4
O=C(CSc1oc(-c2ccco2)nc1S(=O)(=O)c1ccc(Cl)cc1)c1ccc(Cl)cc1 | / | -1.2% | -21.4% | /
SMILES | Shiga inhibitor | FMDV antiviral | Sm TGR block | CHX counter
Cc1ccc(OC(=O)c2ccc3nc(C)sc3c2)cc1 | 71.3 | ? | / | 12.2
CCNC(=O)C1CCN(c2nc3ccccc3nc2C(F)(F)F)CC1 | / | -13.1% | 10.9% | /
O=C(CN1CCN(CC(=O)Nc2ccccc2Cl)CC1)Nc1ccc2c(c1)OCCO2 | 6.1 | -16.7% | 5.1% | 3.3
CC1(c2ccc(Cl)cc2)NC(=S)N2C1NC(=S)N2c1ccccc1 (configuration not stated) | -3.1 | 50.9% | -18.8% | 2.0
Cn1c(=NC(=O)C2=NNC(=O)CC2)sc2ccccc21 | 44.5* | 65.6% | 7.9% | 27.7*
COc1ccc(NCc2cc3ccc(OC)cc3n(CC(=O)Nc3ccc(C)c(C)c3)c2=O)cc1 | / | -2.7% | -1.1% | /
COc1ccc(/C(N)=N/OC(=O)c2cccc([N+](=O)[O-])c2)cc1 | 25.9 | 40.6% | -3.3% | 0.8
COC(=O)c1ccc(OC(=O)CS(=O)c2ccccc2[N+](=O)[O-])cc1 (configuration not stated) | 2.5 | 5.4% | 22.4µM* | -1.0
O=C(c1cc(COc2ccc3ncccc3c2)on1)N1CCCC1 | 39.6* | -23.4% | -16.2% | 32.9*
Cc1cc(C)cc(N2C(=O)NC(=O)/C(=C\c3cccn3-c3ccccc3)C2=O)c1 | -3.6 | 35.5µM* | -31.5% | 13.5*
Cc1ccc(NC(=O)Nc2ccc(C(=O)N3CCOCC3)cc2)cc1 | 16.2 | 48.1% | -1.8% | -1.3
Cc1cccc(NC(=O)C(=O)c2cc(C)n(-c3ccccc3)c2C)c1C | / | -17.1% | 7.3% | /
CCc1ccccc1NC(=O)Cn1c(=O)ccc2cc(S(=O)(=O)N3CCC(C)CC3)ccc21 | / | -9.7% | 2.1% | /
Cc1ccc(OCC(=O)c2ccc3c(c2)CCCC3)cc1C | 91.7* | 32.2% | 16.9% | 35.8*
S=C(c1ccc(-c2ccc(Cl)c(Cl)c2)o1)N1CCOCC1 | 95.6* | / | 44.7µM* | 62.3*
Cc1cc(C(F)(F)F)c(C#N)c(N2CCOCC2)n1 | -17.7 | -15.9% | 3.8% | 8.5
c1ccc(CNc2ccccn2)cc1 | -6.3 | -1.0% | 65.1% | 0.5
COc1ccc(C)cc1NC(=O)CN(c1cc(C(F)(F)F)ccc1Cl)S(C)(=O)=O | / | 2.2% | 0.8% | /
O=C(O)CCn1c(=S)oc2ccccc21 | -3.8 | / | -1.8% | -3.7
O=C(/C=C/c1ccc2c(c1)OCO2)Nc1c(C(=O)O)[nH]c2ccccc12 | 54.7* | 4.8% | -9.2% | 50.5*
Cc1ccc(-c2noc(-c3ccc(N4CCC(C)CC4)c([N+](=O)[O-])c3)n2)cc1 | / | 0.0% | -9.5% | /
COCc1cc(C)nc(N/N=C/c2ccc(-c3ccc(Cl)cc3[N+](=O)[O-])o2)c1C#N | -10.9 | -14.5% | 8.91µM* | 0.5
CCOc1ccccc1NC(=O)Cn1c(=O)nc(-c2ccccc2F)c2cc(Cl)ccc21 | / | ? | -11.6% | /
O=C(Nc1cccc(O)c1)c1ccc(C(F)(F)F)cc1 | 68.6* | 15.2% | 1.7% | 30.5*
CCOc1ccccc1NC(=O)CSc1nc2ccccc2nc1Cc1ccc(C)cc1 | / | -3.3% | 4.3% | /
SMILES | Shiga inhibitor | FMDV antiviral | Sm TGR block | CHX counter
CCCCN(CC)CCNC(=O)C1CCN(c2nnc(C)c3c(C)n(-c4ccc(C)cc4)nc23)CC1 | / | -9.2% | -10.2% | /
Cc1cc(C(F)F)n2nc(C(=O)Nc3c(F)cc(F)cc3Br)nc2n1 | -5.9 | ? | -4.4% | -2.7
Cc1ccc(CN=Cc2[nH]c3ccc(Br)c(Cl)c3c2O)cc1 | 1.2 | / | 44.7µM* | 4.4
Cc1ccc2ccc(C(Nc3cccc(C(F)(F)F)c3)c3cccnc3)c(O)c2n1 (configuration not stated) | -6.4 | -14.9% | 2.24µM* | -6.5
O=C(NCCN1C(=O)S/C(=C\c2ccc(F)cc2)C1=O)c1cccc(S(=O)(=O)N2CCOCC2)c1 | + | -11.2% | -14.0% | 69.3*
Cc1c(C(=O)NCCc2ccccc2)oc2ccc(S(=O)(=O)N3CCOCC3)cc12 | 14.6 | 0.0% | 5.7% | 15.4*
CN1CCN(c2ccc(NC(=O)N3CCc4ccccc43)cc2)CC1 | 20.4 | 17.8µM* | -1.1% | 17.5*
COC(=O)C1=C(C(=O)OC)C2c3ccccc3C1c1ccccc12 | / | -26.1% | / | /
CCCCOc1ccc(-c2csc(N)n2)cc1[N+](=O)[O-] | 127.2* | 9.3% | -3.9% | 86.5*
COc1cccc(C2C=C(c3ccc(OC)cc3OC)Nc3nnnn32)c1 (configuration not stated) | -4.0 | ? | 25.1µM* | -2.8
